This is part of a sample that, as a whole, favours compounds with a hit. Of some 83,000 tested, about 20% had one in any assay.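 Results are percent growth after 48 hours of single-concentration exposure. 100 means growth as in untreated cells, lower positive values show inhibition; negative values down to -100 show cell death.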 A number with no mark means an inactive call. Activity calls are given as the source filed them. How the source made its calls: active means growth percent below 10; inactive means the rest.

Some test systems named below: HCT-15 colon; HT29 colon; SNB-75 CNS; SNB-19 CNS; U251 CNS; PC-3 prostate; SK-MEL-5 melanoma; UACC-62 melanoma; LOX IMVI melanoma; SK-MEL-28 melanoma; SK-MEL-2 melanoma; EKVX NSCLC; SN12C renal; UO-31 renal; TK-10 renal; ACHN renal; CAKI-1 renal; A498 renal; CCRF-CEM leukemia; MOLT-4 leukemia.
Holding throughout (assay): NCI-60 one-dose screen, 48 h (100 = growth as untreated, 0 = no growth, -100 = all killed)
Common to all, as to details: 10 µM unless noted

In the case of `C1=CC(c2nn3c(-c4ccccc4)nnc3s2)=Cc2ccccc2O1`, the growth in the assay on HCT-15 colon is 23.5%; in the assay on HT29 colon, 82.1%; in the assay with SNB-75 CNS it was 78.3%; in the assay with SNB-19 CNS, 74.9%; with U251 CNS, 84.9%; in the assay with PC-3 prostate, 80.5%. Besides, the growth in the assay on SK-MEL-5 melanoma is 95.6%; with UACC-62 melanoma, 74%; in the assay with LOX IMVI melanoma it was -24.4% (active); in the assay with SK-MEL-28 melanoma, 30.6%; in the assay on SK-MEL-2 melanoma, 74.7%; in the assay with EKVX NSCLC it was 88.5%. In addition, the growth was 78.9% in the assay on SN12C renal; 53.4% with UO-31 renal; 116% with TK-10 renal; 76.7% in the assay with ACHN renal; 47.6% in the assay with CAKI-1 renal; 67.5% in the assay on A498 renal. The values for the growth in the assay on CCRF-CEM leukemia and in the assay with MOLT-4 leukemia were 27.9% and 39.2%, respectively.

For the compound `COc1cccc(N2CCN(C3=C(Cl)C(=O)c4ncccc4C3=O)CC2)c1`, the growth in the assay on HCT-15 colon was 42.3%; with HT29 colon it was 108%; in the assay on SNB-75 CNS, 85.1%; in the assay with SNB-19 CNS, 90.8%; with U251 CNS, 90.5%; with PC-3 prostate, 78.7%. For the same compound, the growth with SK-MEL-5 melanoma is 97.3%; in the assay with UACC-62 melanoma it was 84.3%; with LOX IMVI melanoma, 28.6%; with SK-MEL-28 melanoma it was 105%; in the assay with SK-MEL-2 melanoma, 98.4%; in the assay on EKVX NSCLC, 102%. For the same compound, the growth with SN12C renal is 95.8%; with UO-31 renal, 38%; in the assay on TK-10 renal, 126%; in the assay with ACHN renal, -23.8% (active); with CAKI-1 renal, 57.8%; in the assay with A498 renal, 104%. Moreover, the figures for the growth in the assay with CCRF-CEM leukemia and in the assay on MOLT-4 leukemia were 10% (active) and 18.2%, respectively.

On to `COc1ccc(C2c3[nH]c4ccc(Cl)cc4c3CCN2c2oc(CO)nc2C#N)cc1` (stereo not given), for which the growth in the assay on HCT-15 colon was 22.2%; in the assay with HT29 colon, 22.9%; in the assay on SNB-75 CNS, 46.5%; in the assay on SNB-19 CNS, 51.9%; in the assay on U251 CNS, 38.9%; with PC-3 prostate, 41.3%. The growth was 29.7% with SK-MEL-5 melanoma; 39.3% with UACC-62 melanoma; 24.2% with LOX IMVI melanoma; 60.1% with SK-MEL-28 melanoma; 81.6% in the assay on SK-MEL-2 melanoma; 59.4% in the assay on EKVX NSCLC. Besides, the growth in the assay with SN12C renal is 66.4%; with UO-31 renal, 54%; in the assay with TK-10 renal, 93.9%; with ACHN renal it was 45.3%; in the assay on CAKI-1 renal, 36.5%; in the assay on A498 renal, 68.7%. Also, the values for the growth in the assay with CCRF-CEM leukemia and with MOLT-4 leukemia were 37.3% and 29.3%, respectively.

As for `O=c1c2cc(-c3ccc(F)cc3F)ccc2n(Nc2ccccc2)c(=O)n1-c1cccc(C(F)(F)F)c1`, the growth in the assay with HCT-15 colon is 11.4%; with HT29 colon, 59.3%; in the assay with SNB-75 CNS, -8.2% (active); in the assay on SNB-19 CNS, 11.5%; with U251 CNS, 9.58% (active); with PC-3 prostate, 1.28% (active). Further, the growth in the assay on SK-MEL-5 melanoma was -53.7% (active); with UACC-62 melanoma, 10.9%; in the assay on LOX IMVI melanoma it was -4.69% (active); with SK-MEL-28 melanoma it was 29.5%; with SK-MEL-2 melanoma, -11.2% (active); in the assay on EKVX NSCLC, 6.49% (active). The growth is 3.98% (active) with SN12C renal; 4.59% (active) with UO-31 renal; 11.3% in the assay with TK-10 renal; 2.25% (active) in the assay with ACHN renal; -10.6% (active) in the assay on CAKI-1 renal; -18.1% (active) in the assay on A498 renal. The growth with CCRF-CEM leukemia was 15.5%; with MOLT-4 leukemia, 6.73% (active).

In the case of `O=S(=O)(NCCCNc1nccc(-c2[nH]c(-c3ccccc3)nc2-c2ccc(F)c(O)c2)n1)c1cccc(F)c1`, the growth with HCT-15 colon is 86%; in the assay with HT29 colon, 99.4%; in the assay with SNB-75 CNS, 69.3%; with SNB-19 CNS it was 110%; in the assay on U251 CNS, 99.4%; in the assay on PC-3 prostate, 77.3%. Moreover, the growth in the assay on SK-MEL-5 melanoma is 46.5%; in the assay on UACC-62 melanoma, 18.2%; in the assay on LOX IMVI melanoma it was 70%; in the assay on SK-MEL-28 melanoma, 31.8%; in the assay with SK-MEL-2 melanoma it was 39.2%; with EKVX NSCLC, 99.8%. Also, the growth in the assay on SN12C renal was 99.1%; in the assay on UO-31 renal, 139%; in the assay on TK-10 renal it was 134%; in the assay with ACHN renal, 93.2%; in the assay with CAKI-1 renal, 95.5%; with A498 renal, 93.5%. The growth in the assay on CCRF-CEM leukemia was 37%; in the assay with MOLT-4 leukemia, 44.3%.

As for `COc1ccc(/C(=N\N=C(N)N)c2ccc(Cl)cc2)cc1OC`, the growth with HCT-15 colon was 77.3%; in the assay on HT29 colon, 54.9%; in the assay on SNB-75 CNS, 46.2%; in the assay with SNB-19 CNS, 72.9%; with U251 CNS it was 72.4%; in the assay with PC-3 prostate it was 44%. Further, the growth in the assay on SK-MEL-5 melanoma was 93%; in the assay with UACC-62 melanoma, 80.2%; with LOX IMVI melanoma, 58.3%; with SK-MEL-28 melanoma, 96.5%; with SK-MEL-2 melanoma, 99.9%; in the assay with EKVX NSCLC it was 72.6%. In addition, the growth in the assay on SN12C renal is 70.8%; with UO-31 renal it was 83.7%; in the assay on TK-10 renal it was 77%; with ACHN renal, 94.8%; with CAKI-1 renal it was 50.1%; with A498 renal it was 76.5%. Also, the growth in the assay with CCRF-CEM leukemia is 67.3%; in the assay with MOLT-4 leukemia, 52.5%.

As to `CCS(=O)(=O)Nc1ccc(C(=O)CC2(O)C(=O)Nc3ccccc32)cc1` (stereo not given), the growth in the assay with HCT-15 colon is 100%; in the assay on HT29 colon, 113%; in the assay with SNB-75 CNS, 69.2%; with SNB-19 CNS it was 101%; in the assay on U251 CNS, 105%; in the assay on PC-3 prostate it was 92.4%. The growth is 99.8% in the assay with SK-MEL-5 melanoma; 96.9% in the assay on UACC-62 melanoma; 94.6% in the assay on LOX IMVI melanoma; 109% in the assay on SK-MEL-28 melanoma; 113% in the assay on SK-MEL-2 melanoma; 91.8% in the assay with EKVX NSCLC. The growth with SN12C renal is 97.4%; in the assay on UO-31 renal, 67.7%; in the assay with TK-10 renal, 122%; in the assay with ACHN renal it was 95.3%; with CAKI-1 renal, 82.6%; with A498 renal, 103%. The figures for the growth with CCRF-CEM leukemia and with MOLT-4 leukemia were 99.7% and 102%, respectively.

With `CCCCc1nc2c(N)nc3ccccc3c2n1Cc1cccc(CN)c1`, the growth was 55.9% in the assay with HCT-15 colon; 17.4% with HT29 colon; 15.1% in the assay with SNB-75 CNS; 63.2% with SNB-19 CNS; 38.5% with U251 CNS; 53.3% in the assay with PC-3 prostate. Moreover, the growth is 55% in the assay with SK-MEL-5 melanoma; 76.3% with UACC-62 melanoma; 18.1% with LOX IMVI melanoma; 59.4% in the assay on SK-MEL-28 melanoma; 79.4% with SK-MEL-2 melanoma; 77% in the assay on EKVX NSCLC. Also, the growth in the assay with SN12C renal is 68.9%; in the assay with UO-31 renal, 70.5%; with TK-10 renal it was 89.9%; in the assay on ACHN renal it was 65%; in the assay on CAKI-1 renal, 14.2%; in the assay on A498 renal it was 16.3%. Besides, the growth with CCRF-CEM leukemia is 23.9%; with MOLT-4 leukemia it was 33.9%.

The values are drawn from PubChem BioAssay (NCI).
